Sampled rows, rich in hits. Any-hit rate of the full collection: about 2%.
Autophagy HCS: modulators of autophagy. MEF GFP-LC3 puncta imaging; test concentration mostly 10 µM. calls only at 10 µM (by protocol). 0.98% of 190,000 active. AID 463193;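 active = percentage of spot-positive cells more than 3 SD above its plate mean, without a fluorescence outlier flag or 80% toxicity; inconclusive = no clear call, values can overlap the other calls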;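 note: spot-positive cell cutoff set from DMSO-treated cells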
Ins promoter up: MIN6 insulin promoter up-regulation. MIN6 insulin promoter-GFP reporter, high-content imaging; active compounds read high. z-score at 5 µM. 0.3% of 190,000 active;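 active = z-score above 3 at 5 µM with at least 500 cells counted in the well; inconclusive = wells under 500 cells, flagged as cytotoxic or low count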
eIF4E-4G inh: blocks eIF4E binding to eIF4G. TR-FRET eIF4E-eIF4GI(517-606) binding, 2 h. inhibition, % at 21.7 µM. 0.37% of 220,000 active. P63073+Q04637;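 active = inhibition above about 30%, limit read from the data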;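 note: 0% = full FRET control wells and 100% = background wells lacking eIF4GI fragment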
INS promoter inh: TRM-6 insulin promoter activity inhibition. TRM-6 cells (human fetal islet line), insulin promoter-eGFP reporter, imaging; reporter expression induced with tamoxifen. inhibition, % at 2 µM. 0.9% of 130,000 active. AID 1273;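 active = inhibition above the mean plus 3 SD, with well images judged a real hit on visual review, cut at about 60% in these data, passing the limit was not always enough; inconclusive = inhibition over the cutoff but images rejected on review; inactive = inhibition not above the cutoff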
PERK inh: inhibitors of human PERK kinase; Q9NZJ5; CHO PERK-DD fusion, SEAP luminescence translation reporter; inhibition, % at 5.6 µM; 0.17% of 220,000 active; AID 1416;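 active = inhibition above the mean inhibition of all tested compounds plus 3 SD, set separately per screening campaign, cut at about 2.9% in these data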;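 note: PERK kinase domain activated by AP20187 dimerizer at 100 nM; 0% = DMSO with dimerizer and 100% = rapamycin at 8.4 µM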
Numbers without * were called inactive; i = inactive; u = inconclusive; x = no result given; + = active, no number; [ ] = another dose, or the depositor's remark.

SMILES	Autophagy HCS	Ins promoter up	eIF4E-4G inh	INS promoter inh	PERK inh
CCOC(=O)c1c(N)sc2c(OCC)c(Br)ccc12	i	x	1	17	0
CN1/C(=C\C=Nc2ccc3ccccc3c2)C(C)(C)c2ccccc21	+	0.58	-9	-6	-1
CCCCOC(=O)C1C2C=C[C@]3(CN(CCCOC)C(=O)[C@H]13)O2 (some centres undefined)	i	0.63	-20	-86	3.4*
CC(NC(=O)OCc1ccccc1)C(=O)NCC(=O)NC(Cc1ccc(OC(C)(C)C)cc1)C(=O)OC(C)(C)C (centres undefined)	i	x	6	-7	0
COc1cc2c(cc1N/C=C(\C#N)c1nc(-c3ccccc3)cs1)oc1ccccc12	+	x	-5	-135	0
COc1cc(OC)cc(-n2nnnc2SCC(=O)Nc2ccc(C(C)=O)cc2)c1	+	x	-37	x	1
COc1ccc(NC(=O)c2cccnc2Nc2ccc(OC)cc2)cc1	i	0.59	5	74*	0
COc1ccc(CCc2nnc(CCC(=O)N(C)Cc3ccncc3C)o2)cc1	i	x	-3	22	0
CCCc1nn(C)c(C(=O)Nc2cccc3ccccc23)c1Cl	+	-0.33	-2	-33	-1
CCOC(=O)c1c(NC(=O)CSc2nnc3c(Cl)cc(Cl)cn23)sc2c1CCC2	i	0.91	-2	x	0
Cc1csc(NC(=O)CN(C)S(=O)(=O)c2cccc3cccnc23)n1	i	3*	0	x	-1
CCOc1ccc(-n2c(-c3ccco3)n[nH]c2=S)cc1	i	1.1	34*[fluorescence artefact?]	x	2
O=C(Nc1ccccc1)C1=C[C@H](c2coc3ccccc3c2=O)C[C@H](OCCCCO)O1	i	-0.43	3	x	0
Cc1ccc2c(c1)C(=NC1CCCCC1)c1cc3ccccc3nc1-2	i	0.11	6	91*	1
O=C(NCCOc1nc(N2CCCCC2)nc(N2CCCCC2)n1)Nc1ccccc1	i	-0.64	1	x	0
COc1cc(NC(=S)NN2CCN(C)CC2)cc(OC)c1	i	0.49	2	36	1
CCC(Sc1nc2cc3c(cc2c(=O)n1Cc1ccco1)OCO3)C(=O)Nc1cccc(OC)c1 (centres undefined)	+	0.13	-14	42	0
CN1CCN(C2=CC3=CC(=C(C#N)C#N)CCC3CC2)CC1 (centres undefined)	+	x	0	i	0
Cc1nnc(NC(=O)CSc2nnc(Cc3cccn3C)n2CCc2ccccc2)s1	i	-0.65	-6	x	0
CCOC(=O)c1c(NC(=O)CN2C(=O)NC3(CCCCC3C)C2=O)sc(C)c1C (centres undefined)	i	0.17	2	27	-2
O=C(COCC(=O)N/N=C/c1ccc(F)cc1)N/N=C/c1ccc(F)cc1	i	-0.19	-1	x	1
O=C1Nc2ccc(F)cc2C12SCCS2	i	0	4	-21	1
CC(C)N1CCc2c(sc(NC(=O)c3cc4cc([N+](=O)[O-])ccc4s3)c2C(N)=O)C1	i	x	4	-368	0
O=C(Cn1nnc(-c2cccs2)n1)NCc1ccco1	i	x	-1	-19	2.9*
COc1ccc(-n2c(C)cc(/C=C3\SC(=S)N(Cc4ccco4)C3=O)c2C)cc1	+	2.8	-1	-245	0
SMILES	Autophagy HCS	Ins promoter up	eIF4E-4G inh	INS promoter inh	PERK inh
O=C(CCN1CCN(c2ccccc2)CC1)Nc1ccc(Cl)cc1	i	0.35	0	-46	0
CC(=O)Oc1cccc(N2C(=O)c3ccc(C(=O)O)cc3C2=O)c1	i	0.02	3	x	0
Cn1c(-c2c(N)n(CCc3ccccc3)c3nc4ccccc4nc23)nc2ccccc21	+	1.7	6	1	-1
Cc1ccc(NC(=O)CCn2cccc2)cc1Cl	i	3.2*	5	-27	1
Cc1occc1C(=O)N/N=C/C1=C(N2CCOCC2)C(=C\c2ccc(Cl)cc2Cl)/CC1	+	-0.15	4	4	0
Cc1cccc(/N=C/c2sc3ccccc3c2O)n1	x	0.03	3	x	1
O=C1C(=Cc2cccn2-c2ccc(O)cc2)C(=O)c2ccccc21	+	x	-3	4	2
Cn1c(=O)oc2cc(S(=O)(=O)N3CCN(c4ccc(F)cc4)CC3)ccc21	i	1.6	0	70*	0
Cc1ccc(NC(=O)NNC(=O)c2cccs2)cc1	i	0.1	-2	3	1
Cc1ccc(OCc2nc(-c3cccs3)no2)c([N+](=O)[O-])c1	i	-0.48	1	13	-1
O=C(Nc1ccc(N2CCCCC2)cc1)c1cccnc1	i	3.4*	6	10	0
CCOC(=O)c1ccc(NC(=O)c2ccc(NC(=O)c3ccccc3)cc2)cc1	i	-0.64	-43	-45	1
CN(C)NC(=S)NC1CC2CCC1C2 (centres undefined)	x	x	90*	x	-1
CCOc1ccc(CN2CCN(CC(O)Cn3c4ccccc4c4ccccc43)CC2)cc1 (centres undefined)	+	-1	7	-122	-2
C/C(=N/NC(=O)C1COc2ccccc2O1)c1ccc(Br)s1 (centres undefined)	x	0.25	98*	x	1
CC(=O)Nc1cccc(NC(=O)Nc2ccc(C(C)=O)cc2)c1	i	-0.26	4	6	0
Nc1nc(N2CCOCC2)cc(=O)[nH]1	i	0.42	0	57	0
CCOC(=O)CSc1nc2cc(OC)ccc2cc1C#N	i	0.07	-46	94*	0
COc1cc2oc(-c3ccc(O)cc3)cc(=O)c2c(OC)c1O	x	0.57	-3	x	1
Cc1ccccc1-n1nnnc1SCc1cc(=O)n2ccsc2n1	i	0.13	8	x	1
c1ccc2c(c1)Nc1cc3ccccc3cc1S2	x	x	6	x	1
CCOc1ccc(Cn2c3ccc(OC)cc3c3nc4ccccc4nc32)cc1	+	0	12	-33	1
CSc1ccccc1NC(=O)c1ccccc1C	i	0.44	47*	x	2
Cc1ccc2nc3cc([N+](=O)[O-])cc([N+](=O)[O-])c3cc2c1	+	x	5	-488	0
Cc1[nH]nc(SCC(=O)N(C)c2ccccc2)c1[N+](=O)[O-]	i	1	-3	x	0
CCN(CC)c1ccc(/C=N/NC(=O)c2c(Cl)cnn2C)c(O)c1	i	0.95	-3	55	0
O=C(COC(=O)Cc1ccccc1[N+](=O)[O-])NC1CCCC1	+	-0.7	5	x	0
O=C(CC12CC3CC(CC(C3)C1)C2)NCC(=O)N1CCc2ccccc2C1	i	3.3*	-3	-23	-2
COc1ccc(-c2nc3c(c(SCC(=O)N4CCOCC4)n2)COC(C)(C)C3)cc1	i	0.18	-11	61*	1
COc1ccccc1NC(=O)c1sc(NC(=O)c2ccco2)c(C#N)c1C	i	x	1	93*	1
